From PubChem BioAssay (Tox21)
Records with an inconclusive call do not appear. Calls of active or inactive are those of the source. Unless noted, the call rests on the fitted dose curve.

Tests used:
[1] = Nuclear factor erythroid 2-related factor 2/antioxidant responsive element (Nrf2/ARE) small molecule agonists: qHTS cell viability counter screen in human keratinocytes (AID 1919968; active means well fitted curve in the direction sought with a large enough effect in the repeat runs; an effect the other way counts as inactive or inconclusive; further: nearly all actives have a fitted effect of over 55% in size; further: potency means the concentration at half of the fitted maximal effect)
Outline: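 After a 5 h attachment period, ARE-reporter keratinocytes were dosed with compounds in DMSO and then cultured 23 h at 37 C. Cell viability came from CellTiter-Fluor signal read after a further 1 h.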

[2] = molecular target: Gonadotropin-releasing hormone receptor (Homo sapiens) (UniProt P30968); assay: Human gonadotropin-releasing hormone receptor (GnRHR) small molecule agonists, calcium flux assay in GnRHR-HEK293 cells (AID 1920063); further: nearly all actives have a fitted effect of over 35% in size
Outline: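 We seeded human GnRHR-expressing HEK293 cells for 18 hours, loaded them with calcium dye for an hour at 37 C, added test compounds, and recorded fluorescence intensity kinetically for three minutes.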

[3] = molecular target: KiSS-1 receptor (Homo sapiens) (UniProt Q969F8); assay: Human kisspeptin (KISS1R) small molecule agonists, calcium flux assay in KISS1R-HEK293 cells (AID 1920064; active means well fitted curve in the direction sought with a large enough effect in the repeat runs; an effect the other way counts as inactive or inconclusive)
Outline: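 Kinetic calcium assay, 1 s sampling over 3 min at Ex/Em 480/540, in HEK293 cells engineered with human KISS1R; compounds delivered in DMSO after 1 h dye loading.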

[4] = G protein-coupled receptor (GPCR) small molecule agonists, calcium flux assay: HEK293 wild type cell line counter screen (AID 1920065)
Outline: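 Calcium-sensitive dye, loaded 1 h at 37 C into cells cultured 18 h, reports compound-evoked calcium release as fluorescence (Ex/Em 480/540), measured over 3 min. Agonist mode; 15-point titrations, triplicate.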

[5] = p53 small molecule agonists, cell-based qHTS assay with human liver microsomes (AID 1963577)
Outline: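 Compounds act here after metabolic activation: human liver microsomes and NADPH, both at 0.5 mg/mL final, were co-added to p53RE-bla cells. Incubation ran 16 h at 37 C, followed by LiveBLAzer detection.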

[6] = p53 small molecule agonists, cell-based qHTS assay with rat liver microsomes (AID 1963578)
Outline: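 Read-out is beta-lactamase reporter fluorescence (LiveBLAzer, 2 h, room temperature, dark) in p53RE-bla cells treated 16 h at 37 C with compound, rat liver microsomes and NADPH, both 0.5 mg/mL final.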

[7] = p53 small molecule agonists, cell-based qHTS assay with human liver microsomes: qHTS cell viability counter screen (AID 1963579); further: nearly all actives have a fitted effect of over 45% in size
Outline: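 Cells carrying the p53 response-element beta-lactamase reporter are treated for 16 h at 37 C with test compounds in the presence of human liver microsomes and NADPH (both 0.5 mg/mL final); ATP-based CellTiter-Glo luminescence then reports viability.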

[8] = p53 small molecule agonists, cell-based qHTS assay with rat liver microsomes: qHTS cell viability counter screen (AID 1963580); further: nearly all actives have a fitted effect of over 45% in size
Outline: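 Intracellular ATP, by CellTiter-Glo luminescence, defines viability. HCT-116 p53RE-bla cells, 4,000 per well, were compound-treated in the presence of rat liver microsomes and NADPH for 16 h at 37 C.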

[9] = p53 small molecule agonists, cell-based qHTS assay: qHTS cell viability counter screen (AID 1963581); further: nearly all actives have a fitted effect of over 45% in size
Outline: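 Following 5 h attachment, HCT-116 p53RE-bla cells took up compound for 16 h at 37 C; the reporter was read with B/G FRET substrate (2 h RT), and viability then via CellTiter-Glo ATP luminescence.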

[10] = molecular target: 5-hydroxytryptamine receptor 2A (Homo sapiens) (UniProt P28223); assay: 5-hydroxytryptamine receptor 2A (HTR2A) small molecule antagonists, cell-based qHTS assay (AID 1963586); further: nearly all actives have a fitted effect of over 45% in size; further: potency means the concentration at half of the fitted maximal effect
Outline: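 Antagonist-mode intracellular calcium assay: DOI (4 nM) added after 5 min compound pre-incubation at room temperature to dye-loaded HTR2A-CHO cells. Fluorescence followed for 3 min, sampled every second.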

[11] = molecular target: 5-hydroxytryptamine receptor 2A (Homo sapiens) (UniProt P28223); assay: 5-hydroxytryptamine receptor 2A (HTR2A) small molecule agonists, cell-based qHTS assay (AID 1963587); further: nearly all actives have a fitted effect of over 30% in size; further: potency means the concentration at half of the fitted maximal effect
Outline: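 Kinetic calcium-flux fluorescence (2 min, 1 sec intervals) after compound addition in agonist mode. HTR2A-CHO cells were cultured 18 h, then dye-loaded 1 h at 37 C.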

[12] = molecular target: Muscarinic acetylcholine receptor M1 (Homo sapiens) (UniProt P11229); assay: Cholinergic receptor muscarinic 1 (CHRM1) small molecule antagonists, cell-based qHTS assay (AID 1963588); further: nearly all actives have a fitted effect of over 40% in size
Outline: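 CHRM1-CHO calcium-flux assay, antagonist mode. Cells were seeded 18 h, dye-loaded 1 h at 37 C and given compound for 5 min at RT, then acetylcholine was added at 50nM. FDSS fluorescence was read 3 min; 15 concentrations, three runs.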

[13] = molecular target: Muscarinic acetylcholine receptor M1 (Homo sapiens) (UniProt P11229); assay: Cholinergic receptor muscarinic 1 (CHRM1) small molecule agonists, cell-based qHTS assay (AID 1963589); further: nearly all actives have a fitted effect of over 35% in size
Outline: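 Measures agonist-induced intracellular calcium rise. Stable human CHRM1 CHO line, 1 h dye load at 37 C, compounds from DMSO, kinetic fluorescence read.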

[14] = molecular target: Beta-2 adrenergic receptor (Homo sapiens) (UniProt P07550); assay: Adrenergic beta2 receptor (ADRB2) small molecule antagonists, cell-based qHTS assay (AID 1963592); further: series mostly up to about 92 µM; nearly all actives have a fitted effect of over 50% in size
Outline: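 Cells (CHO, stable ADRB2 overexpression) incubated 18-20hr at 37C; compounds added from DMSO; agonist mix (1nM isoproterenol, 100uM IBMX, 25uM Ro-20-1724) added; 0.5hr RT; d2-cAMP and anti-cAMP-cryptate added; 1hr RT; 665/615 nm read.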

[15] = molecular target: D(2) dopamine receptor (Homo sapiens) (UniProt P14416); assay: Dopamine D2 receptor (DRD2) small molecule agonists, cell-based qHTS assay (AID 1963594); further: nearly all actives have a fitted effect of over 35% in size
Outline: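 cAMP accumulation in DRD2-HEK293 cells measured by HTRF after 1 h detection; compounds added 10 min before NKH477 (200nM […]) forskolin-analogue stimulation, 30 min at room temperature, with Ro20-1724 present at 0.1 mM final.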

[16] = molecular target: D(2) dopamine receptor (Homo sapiens) (UniProt P14416); assay: Dopamine D2 receptor (DRD2) small molecule antagonists, cell-based qHTS assay (AID 1963595; active means well fitted inhibition curve with a large enough effect in the signal ratio in the repeat runs, with a control signal flat; the % refers to the signal ratio; further: potency means the concentration at half of the fitted maximal effect)
Outline: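 HTRF cAMP read-out at 665 and 620 nm emission (340 nm excitation). Antagonist mode: compounds were tested against 12 nM quinpirole in DRD2-HEK293 cells, with 200 nM NKH477 raising cAMP and 0.1 mM Ro20-1724 blocking its breakdown.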

[17] = p53 small molecule agonists, cell-based qHTS assay (AID 1963582; active means well fitted activation curve with a large enough effect in the signal ratio in the repeat runs, not every such curve was filed as active; the % refers to the signal ratio)
Outline: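 In this cell-based concentration-response screen, a p53 response element drives beta-lactamase; cells received DMSO-borne compounds after 5 h culture and were incubated a further 16 h before FRET substrate development.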

[18] = molecular target: Beta-2 adrenergic receptor (Homo sapiens) (UniProt P07550); assay: Adrenergic beta2 receptor (ADRB2) small molecule agonists, cell-based qHTS assay (AID 1963593);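 further: CHO cells stably overexpressing human ADRB2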
Outline: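 CHO cells stably over-expressing ADRB2 were plated overnight at 37C, then dosed with compounds plus a stimulation mix containing 100uM IBMX and 25uM Ro-20-1724 for 0.5hr at room temperature. cAMP was measured by HTRF competition, 1hr.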

[19] = cAMP Responsive Elements (CRE) small molecule agonists, cell-based qHTS assay (AID 1963590)
Outline: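 A CRE-responsive beta-lactamase reporter in HEK 293T cells was used. Treatment ran 3 h at 37 C; detection used LiveBLAzer B/G FRET substrate for 2 h at room temperature.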

[20] = cAMP Responsive Elements (CRE) small molecule antagonists, cell-based qHTS assay (AID 1963591; active means well fitted inhibition curve with a large enough effect in the signal ratio in the repeat runs, not every such curve was filed as active; the % refers to the signal ratio)
Outline: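 HEK293T cells carrying a CRE-driven beta-lactamase reporter receive compound and NKH477 (0.25 uM final) for 3 h. Fluorescence from LiveBLAzer B/G FRET substrate is read after 2 h at room temperature.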
On the % scale 0 is the no-effect control and ±100 the full control effect.

5-hydroxytryptamine receptor 2A (Homo sapiens), sequence (P28223 whole entry, looked up): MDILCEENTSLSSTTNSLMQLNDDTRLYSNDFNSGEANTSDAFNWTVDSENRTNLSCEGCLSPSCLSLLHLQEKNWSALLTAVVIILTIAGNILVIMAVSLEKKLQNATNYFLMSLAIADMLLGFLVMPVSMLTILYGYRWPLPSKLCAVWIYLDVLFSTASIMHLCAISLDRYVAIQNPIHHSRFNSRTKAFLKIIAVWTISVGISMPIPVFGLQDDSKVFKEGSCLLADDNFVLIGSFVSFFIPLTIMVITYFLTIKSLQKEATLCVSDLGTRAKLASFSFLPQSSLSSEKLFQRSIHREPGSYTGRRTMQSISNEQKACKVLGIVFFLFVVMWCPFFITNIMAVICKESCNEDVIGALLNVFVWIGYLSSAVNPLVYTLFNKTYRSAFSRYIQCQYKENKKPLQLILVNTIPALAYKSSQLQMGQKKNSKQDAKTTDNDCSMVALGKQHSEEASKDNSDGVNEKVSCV
Muscarinic acetylcholine receptor M1 (Homo sapiens), sequence (P11229 whole entry, looked up): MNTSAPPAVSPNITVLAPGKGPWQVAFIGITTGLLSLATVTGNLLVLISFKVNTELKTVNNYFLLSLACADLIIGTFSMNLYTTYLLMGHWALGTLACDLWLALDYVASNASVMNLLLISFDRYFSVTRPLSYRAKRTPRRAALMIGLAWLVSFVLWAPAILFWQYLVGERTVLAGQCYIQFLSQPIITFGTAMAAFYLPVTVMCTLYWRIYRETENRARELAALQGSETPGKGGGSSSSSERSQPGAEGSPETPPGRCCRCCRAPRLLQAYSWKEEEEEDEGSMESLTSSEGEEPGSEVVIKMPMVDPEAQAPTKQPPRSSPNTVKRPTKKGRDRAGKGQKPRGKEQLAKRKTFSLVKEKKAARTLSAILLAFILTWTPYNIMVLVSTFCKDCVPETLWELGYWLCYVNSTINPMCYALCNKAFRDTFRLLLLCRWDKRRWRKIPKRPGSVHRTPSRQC
Beta-2 adrenergic receptor (Homo sapiens), sequence (P07550 whole entry, looked up): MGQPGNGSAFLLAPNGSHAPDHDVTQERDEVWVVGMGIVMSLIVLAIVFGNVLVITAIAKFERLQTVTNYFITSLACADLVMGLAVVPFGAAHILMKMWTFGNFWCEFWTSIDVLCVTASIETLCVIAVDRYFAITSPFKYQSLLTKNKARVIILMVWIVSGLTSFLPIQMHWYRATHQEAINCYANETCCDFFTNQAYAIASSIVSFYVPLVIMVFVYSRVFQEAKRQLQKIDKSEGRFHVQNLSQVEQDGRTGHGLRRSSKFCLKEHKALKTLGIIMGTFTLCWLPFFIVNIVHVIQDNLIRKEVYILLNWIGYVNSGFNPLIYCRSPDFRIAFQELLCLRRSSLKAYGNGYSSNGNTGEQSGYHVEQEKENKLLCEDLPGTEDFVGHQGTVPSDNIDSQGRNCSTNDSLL
Gonadotropin-releasing hormone receptor (Homo sapiens), sequence (P30968 whole entry, looked up): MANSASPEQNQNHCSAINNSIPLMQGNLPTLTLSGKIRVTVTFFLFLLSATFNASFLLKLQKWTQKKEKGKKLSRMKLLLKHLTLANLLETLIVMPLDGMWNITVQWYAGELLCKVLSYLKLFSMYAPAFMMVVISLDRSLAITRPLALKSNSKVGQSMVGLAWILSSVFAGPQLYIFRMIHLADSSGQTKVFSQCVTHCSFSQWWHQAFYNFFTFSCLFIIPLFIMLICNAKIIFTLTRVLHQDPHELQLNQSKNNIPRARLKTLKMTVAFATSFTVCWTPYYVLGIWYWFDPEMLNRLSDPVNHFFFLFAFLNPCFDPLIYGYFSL
D(2) dopamine receptor (Homo sapiens), sequence (P14416 whole entry, looked up): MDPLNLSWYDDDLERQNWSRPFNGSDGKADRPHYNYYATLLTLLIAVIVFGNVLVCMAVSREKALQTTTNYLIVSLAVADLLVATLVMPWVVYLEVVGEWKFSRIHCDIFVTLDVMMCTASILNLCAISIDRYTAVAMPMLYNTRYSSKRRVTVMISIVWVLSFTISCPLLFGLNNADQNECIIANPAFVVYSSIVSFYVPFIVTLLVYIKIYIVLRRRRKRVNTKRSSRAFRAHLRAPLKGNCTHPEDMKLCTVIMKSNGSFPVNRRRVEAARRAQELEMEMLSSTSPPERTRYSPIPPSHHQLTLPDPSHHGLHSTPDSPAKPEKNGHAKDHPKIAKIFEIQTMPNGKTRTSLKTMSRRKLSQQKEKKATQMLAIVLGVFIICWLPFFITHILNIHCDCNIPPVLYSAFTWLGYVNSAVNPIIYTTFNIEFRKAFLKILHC
KiSS-1 receptor (Homo sapiens), sequence (Q969F8 whole entry, looked up): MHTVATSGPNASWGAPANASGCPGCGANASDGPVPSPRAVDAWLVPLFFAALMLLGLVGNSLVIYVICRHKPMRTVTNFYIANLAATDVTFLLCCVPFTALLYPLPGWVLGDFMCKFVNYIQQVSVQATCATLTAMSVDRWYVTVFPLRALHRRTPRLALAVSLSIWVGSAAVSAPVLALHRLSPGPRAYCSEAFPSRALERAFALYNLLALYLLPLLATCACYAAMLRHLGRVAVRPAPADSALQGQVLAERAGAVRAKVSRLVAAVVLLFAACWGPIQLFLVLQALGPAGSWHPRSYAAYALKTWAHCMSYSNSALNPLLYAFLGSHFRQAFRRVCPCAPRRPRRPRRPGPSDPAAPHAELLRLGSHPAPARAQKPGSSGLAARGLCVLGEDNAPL

Cc1oc(-c2ccccc2)nc1CCC(=O)c1ccc(CC2SC(=O)NC2=O)cc1 (stereo not drawn)
inactive: Potency [1] | Potency [2] | outcome [3] | outcome [4] | Potency [5] | Potency [6] | Potency [7] | Potency [8] | Potency [9] | Potency [10] | Potency [11] | Potency [12] | Potency [13] | Potency [14] | Potency [15] | Potency [16]

CCCC(C(=O)OCCN(CC)CC)(c1ccccc1)c1ccccc1
active: Potency [16] 26.6 µM
inactive: Potency [1] | Potency [2] | outcome [3] | outcome [4] | Potency [5] | Potency [6] | Potency [8] | Potency [17] | Potency [11] | Potency [12] | Potency [13] | Potency [15]

Cc1cc(Br)ccc1NC(=O)CCl
active: Potency [1] 30.6 µM
inactive: Potency [2] | outcome [3] | outcome [4] | Potency [5] | Potency [6] | Potency [7] | Potency [8] | Potency [10] | Potency [11] | Potency [13] | Potency [14] | Potency [18] | Potency [15] | Potency [16]

CC(C)C(=O)OC/C=C/c1ccccc1
inactive: Potency [1] | Potency [2] | outcome [3] | outcome [4] | Potency [5] | Potency [6] | Potency [7] | Potency [8] | Potency [17] | Potency [10] | Potency [12] | Potency [13] | Potency [19] | Potency [20] | Potency [14] | Potency [18] | Potency [16]

C=C(C)C(=O)OCC(C)(C)COC(=O)C(=C)C
inactive: Potency [1] | Potency [2] | outcome [3] | outcome [4] | Potency [5] | Potency [6] | Potency [7] | Potency [9] | Potency [17] | Potency [10] | Potency [11] | Potency [12] | Potency [13] | Potency [19] | Potency [20] | Potency [14] | Potency [15] | Potency [16]

CCCCCCCCCCCCCc1ccccc1
inactive: Potency [1] | Potency [2] | outcome [3] | outcome [4] | Potency [5] | Potency [6] | Potency [7] | Potency [9] | Potency [17] | Potency [11] | Potency [13] | Potency [19] | Potency [20] | Potency [14] | Potency [18] | Potency [15] | Potency [16]

CCc1cc(Cc2cc(CC)cc(C(C)(C)C)c2O)c(O)c(C(C)(C)C)c1
inactive: Potency [2] | outcome [3] | outcome [4] | Potency [5] | Potency [6] | Potency [7] | Potency [8] | Potency [17] | Potency [10] | Potency [11] | Potency [13] | Potency [20] | Potency [15] | Potency [16]
active: Potency [1] 13.7 µM

C[C@@H]1CC[C@@]2(OC1)O[C@H]1C[C@H]3[C@@H]4CC[C@H]5C[C@@H](O)CC[C@]5(C)[C@H]4CC(=O)[C@]3(C)[C@H]1[C@@H]2C
inactive: activity change, negative = cytotoxicity [1] -14.4% [at 8.39 µM] | activity change [2] -0.98% [at 5.22 µM, hits give high values] | activation [3] 0.0336% [at 6.97 µM] | activation [4] 1.09% [at 5.23 µM] | activation [5] 1.05% [at 5.99 µM] | activation [6] 0.138% [at 5.99 µM] | activity change, negative = cytotoxicity [8] 5.02% [at 5.99 µM] | activity change, negative = cytotoxicity [9] -10.7% [at 5.99 µM] | activation [17] -0.0756% [at 5.99 µM] | activity, negative = inhibition [10] 89.9% [at 5.62 µM] | activation [11] -0.761% [at 7.02 µM] | activity, negative = inhibition [12] 4.81% [at 5.58 µM] | activation [13] 0.4% [at 6.97 µM] | activation [19] -0.0414% [at 8.39 µM] | activity change, negative = inhibition [20] 0.931% [at 8.39 µM] | activity change, negative = inhibition [14] -3.89% [at 8.39 µM] | activation [18] 3.94% [at 8.39 µM] | activation [15] -11.7% [at 8.39 µM] | activity change, negative = inhibition [16] -1.11% [at 8.38 µM]

OC[C@@H](O)[C@H](O)[C@@H](O)[C@@H](O)CO
inactive: Potency [1] | Potency [2] | outcome [3] | outcome [4] | Potency [5] | Potency [6] | Potency [7] | Potency [9] | Potency [17] | Potency [19] | Potency [20] | Potency [14] | Potency [18] | Potency [15] | Potency [16]

C[C@@H]1C[C@H]2[C@@H]3CCC4=CC(=O)C=C[C@]4(C)[C@@]3(F)[C@@H](O)C[C@]2(C)[C@@]1(O)C(=O)CO
inactive: Potency [1] | Potency [2] | outcome [3] | outcome [4] | Potency [5] | Potency [6] | Potency [7] | Potency [8] | Potency [17] | Potency [19] | Potency [20] | Potency [14] | Potency [15] | Potency [16]

CC/C=C\CCOC(C)=O
inactive: Potency [1] | Potency [2] | outcome [3] | outcome [4] | Potency [5] | Potency [6] | Potency [7] | Potency [9] | Potency [17] | Potency [10] | Potency [11] | Potency [12] | Potency [13] | Potency [19] | Potency [20] | Potency [14] | Potency [15] | Potency [16]

C=CC(=O)OCC(O)COc1ccccc1 (stereo not drawn)
inactive: Potency [2] | outcome [3] | outcome [4] | Potency [5] | Potency [6] | Potency [7] | Potency [9] | Potency [10] | Potency [11] | Potency [12] | Potency [13] | Potency [14] | Potency [16]
active: Potency [1] 61.1 µM

CCCN(CCC)C(=O)C(CCC(=O)OCCCN1CCN(CCOC(=O)Cc2c(C)n(C(=O)c3ccc(Cl)cc3)c3ccc(OC)cc23)CC1)NC(=O)c1ccccc1 (stereo not drawn)
inactive: Potency [1] | Potency [2] | outcome [3] | outcome [4] | Potency [5] | Potency [6] | Potency [7] | Potency [8] | Potency [11] | Potency [13] | Potency [15]

Cc1ccc2c(c1)c1c3n2CCNC3CCC1 (stereo not drawn)
active: Potency [10] 18.3 µM | Potency [11] 9.52 µM
inactive: Potency [1] | Potency [2] | outcome [3] | outcome [4] | Potency [5] | Potency [6] | Potency [8] | Potency [17] | Potency [12] | Potency [13] | Potency [19] | Potency [20] | Potency [14] | Potency [15] | Potency [16]

CCOC(=O)[C@H](CCc1ccccc1)N[C@@H](C)C(=O)N(CC(=O)O)C1Cc2ccccc2C1
inactive: Potency [1] | Potency [2] | outcome [3] | outcome [4] | Potency [5] | Potency [6] | Potency [7] | Potency [8] | Potency [17] | Potency [10] | Potency [11] | Potency [12] | Potency [13] | Potency [14]
